Laboratory results reported in PubChem BioAssay AID1259251 (The Scripps Research Institute Molecular Screening Center, 2017).
Among all 30,000 compounds or so, about 580 (1.9%) were called active. This is one part of a sample in which actives are shown more often than they occur. Values without a mark were called inactive. Rule as the data show it: active = inhibition above about 43%; inactive = the rest.

Each compound was assayed against Serine/threonine-protein kinase ULK1 (Homo sapiens) (UniProt O75385) (assay: inhibition of human autophagy kinase ULK1 – biochemical, AlphaScreen, primary screen (AID 1259251;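 also: 0% = median of compound wells and 100% = no enzyme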)). Conditions: AlphaScreen Atg13 phosphorylation by ULK1, luminescence; at 5.96 µM; hits give high values.
Sequence of Serine/threonine-protein kinase ULK1 (Homo sapiens) (O75385 whole entry, looked up): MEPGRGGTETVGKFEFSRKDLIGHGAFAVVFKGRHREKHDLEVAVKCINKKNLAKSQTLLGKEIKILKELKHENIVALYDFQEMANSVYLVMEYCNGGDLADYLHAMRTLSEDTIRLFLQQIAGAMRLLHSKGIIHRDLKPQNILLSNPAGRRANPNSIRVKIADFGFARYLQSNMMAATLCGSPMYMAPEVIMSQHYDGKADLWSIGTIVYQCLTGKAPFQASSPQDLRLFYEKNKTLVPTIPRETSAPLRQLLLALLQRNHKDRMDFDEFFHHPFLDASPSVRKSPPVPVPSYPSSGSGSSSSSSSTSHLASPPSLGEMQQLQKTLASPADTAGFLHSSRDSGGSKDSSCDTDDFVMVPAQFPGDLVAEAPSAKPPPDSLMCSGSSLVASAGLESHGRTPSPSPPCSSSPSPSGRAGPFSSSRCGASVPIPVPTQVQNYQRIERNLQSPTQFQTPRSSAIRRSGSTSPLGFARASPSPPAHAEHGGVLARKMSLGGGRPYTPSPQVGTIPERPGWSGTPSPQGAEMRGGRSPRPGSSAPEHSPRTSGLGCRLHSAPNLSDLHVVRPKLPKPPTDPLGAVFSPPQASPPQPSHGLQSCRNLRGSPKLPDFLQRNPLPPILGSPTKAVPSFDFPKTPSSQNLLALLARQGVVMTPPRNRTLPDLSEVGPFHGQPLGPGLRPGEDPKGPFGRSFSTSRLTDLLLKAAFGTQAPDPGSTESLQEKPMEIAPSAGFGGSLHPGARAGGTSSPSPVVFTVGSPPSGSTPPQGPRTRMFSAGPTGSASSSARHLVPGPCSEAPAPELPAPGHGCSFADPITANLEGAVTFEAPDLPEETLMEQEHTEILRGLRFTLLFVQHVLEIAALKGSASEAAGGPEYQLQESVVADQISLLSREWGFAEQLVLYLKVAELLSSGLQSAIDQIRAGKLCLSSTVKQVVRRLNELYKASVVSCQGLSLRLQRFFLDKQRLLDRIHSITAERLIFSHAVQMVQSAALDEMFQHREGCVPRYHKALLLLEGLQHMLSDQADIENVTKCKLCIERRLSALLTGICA

SMILES | inhibition
O=C(c1ccc(Nc2nccc(-c3ccc4c(=O)[nH]c(C5CC5)nc4c3)n2)cc1)N1CCCC1 | 62.9% (active)
CC(C)n1cnc2c(Nc3ccc(N4CCOCC4)cc3)nc(Nc3ccncc3)nc21 | 55.3% (active)
Fc1cnc(Nc2ccc(Cn3ccnc3)cc2)nc1-c1cccc(N2CCOCC2)c1 | 45.9% (active)
FC(F)(F)c1cccc(CNc2nc(Nc3ccc(N4CCOCC4)cc3)nc3c2ncn3-c2ccsc2)c1 | -6.13%
CC(C)N(CCNC(=O)Cc1cn(-c2ccc(Nc3ccc(N4CCOCC4)cc3)nn2)c2ccccc12)C(C)C | 5.92%
CC(C)N(CCNc1ccnc(Nc2ncccn2)n1)C(C)C | -7.14%
CCN(CC)CCOc1ccc(Nc2cc(Nc3ccccc3C(=O)NC)c(C(F)(F)F)cn2)c(OC)c1 | 91.6% (active)
COc1cc(Nc2nc(NCc3cccc(C(F)(F)F)c3)c3[nH]cnc3n2)cc(OC)c1OC | 47.7% (active)
CCN(CC)C(=O)C1CCCN(c2cccc(C(=O)NCc3nc4ccccc4[nH]3)c2)C1 (centres undefined) | 7.49%
CC(=O)Nc1ccc(Nc2ncnc3c2nc(-c2cccc(N)c2)n3C(C)C)cc1 | -4.82%
O=C(NCc1ccccc1)c1csc(Nc2ccc(N3CCOCC3)cc2)n1 | 25.3%
COc1cc(N2CCOCC2)ccc1Nc1cc(Nc2ccccc2C(N)=O)ccn1 | 7.87%
COc1cc(Nc2ccc(N3CCC(C(=O)NCc4nc5ccccc5[nH]4)CC3)nn2)cc(OC)c1OC | 7.51%
CCN(CC)C(=O)C1CCCN(c2nc3ccc(C(=O)Nc4ccc(NC(C)=O)cc4)cc3s2)C1 (centres undefined) | -20.8%
Cn1cc(-c2nc(Nc3ccc(-n4cnc(N5CCC(O)CC5)n4)cc3)ncc2Br)cn1 | 85.1% (active)
CNC(=O)c1ccccc1Nc1ccnc(Nc2ccc(N3CCOCC3)cc2)c1 | 6.96%
Cc1ccc(-c2ncn(-c3ccc(Nc4ncc(F)c(-c5cccc(N6CCOCC6)c5)n4)cc3)n2)cn1 | -16.4%
O=C(NCc1cccc(Cl)c1)Nc1ccc(-c2cn[nH]c2)cc1 | 16%
CCN(CC)C(=O)C1CCCN(c2nc(NCCOc3ccccc3)c3ncn(C(C)C)c3n2)C1 (centres undefined) | 4.04%
Cc1ccc(-c2ncn(-c3ccc(Nc4nccc(-c5cc(C#N)cc(N6CCCC(O)C6)c5)n4)cc3)n2)cn1 (centres undefined) | 0.75%
CC(C)NC(=O)c1cccc(NC(=O)Nc2ccc(-c3ccnc(N)n3)cc2)c1 | 1.02%

SMILES | inhibition
Cc1cnc(CNc2cc(-c3ccccc3F)nc(C)n2)nc1 | 3.69%
O=C(NC1CC1)c1ccc(-c2nccc(NCc3nc4ccccc4[nH]3)n2)cc1 | -2.79%
COc1ccc(CCNc2nc(-c3ccc(N4CCOCC4)nc3)ncc2C)cc1 | -5.93%
Oc1ccc(CCNc2nc(Nc3ccncn3)nc3c2ncn3C2CCCCC2)cc1 | 14.6%
O=C(Nc1ccc(N2CCOCC2)cc1)c1ccc2nc(Nc3ccncc3)sc2c1 | 52.9% (active)
Cc1ncn(-c2ccc(Nc3nccc(-c4cc(C#N)cc(NC5CCN(C)CC5)c4)n3)cc2)n1 | 3.12%
COc1cc2nc(-c3csc4ccccc34)nc(Nc3ccc(Oc4ccccc4)cc3)c2cc1OC | -36.4%
CCN(CC)CCNC(=O)c1ccc(Nc2cc(Nc3ccccc3C(=O)NC)c(C(F)(F)F)cn2)c(C)c1 | 88.5% (active)
CNC(=O)c1ccccc1Nc1cc(NC(=O)C2(c3ccccc3)CC2)ncc1C(F)(F)F | -23.5%
COc1cccc(Nc2nccc(-c3ccc4c(=O)n(C5CC5)c(C)nc4c3)n2)c1 | 21.2%
CC(=O)OCc1nc2ccc(-c3ccncc3)cc2[nH]1 | -6.82%
CNC(=O)c1ccccc1Nc1cc(Nc2ccc(C(=O)N(C)C)cc2)ncc1C(F)(F)F | 86.4% (active)
O=C(NC1CCN(Cc2ccccc2)CC1)c1ccc(-c2ccccc2)s1 | -15.1%
CCCNC(=O)c1ccc2nc(-c3c(C)nn(C)c3C)sc2c1 | 1.04%
COc1ccc(C(N)c2nc3ccc(-c4cn[nH]c4)cc3c(=O)[nH]2)cc1 (centres undefined) | 16%
c1ccc(Nc2nccc(Nc3ccc(N4CCOCC4)cc3)n2)cc1 | 4.53%
CC(=O)NNC(=O)C(C)Oc1ccc(Cl)cc1Cl (centres undefined) | 3.12%
Cc1cc(NCc2ccccc2)nc(N2CCN(Cc3ccc4c(c3)OCO4)CC2)n1 | -4.09%
OCCNc1nc(Nc2ccccn2)nc2nc[nH]c12 | 8.19%
COc1cc(CNC(=O)c2cnc3cc(-c4cn[nH]c4)ccn23)cc(OC)c1 | -6.5%
O=C(NCCCN1CCCC1=O)c1cnc(-c2ccccc2)s1 | 0.58%

SMILES | inhibition
O=C(Nc1ccc2[nH]ncc2c1)c1ccnc(OC2CCN(Cc3ccccc3)CC2)c1 | -8.14%
CC(C)N(CCNC(=O)c1ccnc(Nc2ccc(C(F)(F)F)cc2)c1)C(C)C | -25.3%
Nc1nc(Nc2cnccn2)cc(NC2CCN(Cc3ccccc3)CC2)n1 | -0.08%
c1ccc(CN2CCC(Nc3nc(-c4ccccc4)nc4c3ncn4C3CCCCC3)CC2)cc1 | -30.6%
c1ccc(CN2CCC(Nc3nc(NCc4ccc5c(c4)OCO5)nc4c3ncn4C3CCCCC3)CC2)cc1 | 1.3%
CCN(CC)CCNC(=O)c1cc(S(C)(=O)=O)ccc1OC | 13%
O=C(NC1CCN(Cc2ccccc2)CC1)c1cc(Cl)nc2ccccc12 | 2.89%
COc1ccc(-c2nc3ncnc(NCCN4CCOCC4)c3[nH]2)cc1 | 0.53%
OCC1CCCN1c1nc2ncnc(NC3CC3)c2[nH]1 (centres undefined) | 1.11%
Oc1c(Cl)cc(Cl)c(Cl)c1Cc1c(O)c(Cl)cc(Cl)c1Cl | 75.9% (active)
C/C(CC(=O)NC1CCCC1)=N\NC(=O)COc1cccc(C)c1 | -34.7%
C[C@@H](CN)Oc1ncccc1C(=O)Nc1ccc2[nH]ncc2c1 | 0.92%
O=C1CCCN1CCCNc1nc(Nc2cnccn2)nc2nc[nH]c12 | -13.6%
O=C(NCc1cccnc1)c1ccnc(NCc2cccnc2)c1 | 8.32%
CC(C)n1cnc2c(NCc3ccccc3)nc(NC3CCC(O)CC3)nc21 (centres undefined) | 0.05%
O=C(NCCc1ccc(O)cc1)c1csc(Nc2cnccn2)n1 | 12.4%
COc1cccc(CNC(=O)Nc2ccc(-c3cn[nH]c3)cc2OC2CCC(O)C2)c1 (centres undefined) | 2.68%
COc1cccc(CN(CCN(C)C)C(=O)c2c3ccc(-c4cn[nH]c4)cc3nn2CC2CC2)c1 | -4.47%
Cc1nn(C)c(C)c1-c1cccc(C(=O)NCCN(C(C)C)C(C)C)n1 | -2.03%
CC(=O)Nc1ccc2cnn(-c3cccc(C(=O)NCCN4CCOCC4)c3)c2c1 | -2.64%
COc1ccc2c(c1)CC(C(=O)Nc1nc3ccc(-c4cn[nH]c4C)cc3s1)CO2 (centres undefined) | -7.18%

SMILES | inhibition
Cc1noc(C)c1-c1nc(N)c2ncn(-c3ccccc3)c2n1 | 29.2%
Cc1ncn(-c2ccc(Nc3ncc(-c4cnn(C)c4)c(-c4cnn(C)c4)n3)cc2)n1 | -7.3%
Cn1nccc1-c1cc(F)cc(-c2ccnc(Nc3ccc(-n4cnc(N5CCOCC5)n4)cc3)n2)c1 | 10.3%
COc1cc2nc(Nc3nccc4ccccc34)nc(NCc3cccc(C(F)(F)F)c3)c2cc1OC | -3.82%
COc1cc(Nc2cc(NC3CC3)ncn2)cc(OC)c1OC | -5.2%
CN1CCc2nc(NC(=O)c3ccc(Cl)cc3Cl)sc2C1 | -7.21%
COc1cc(Nc2cc(-c3nocc3-c3cnn(C)c3)ccn2)ccc1N1CCOCC1 | -3.85%
CN(C)c1cccc(Nc2cc(C(=O)NC3CC3)c3ccccc3n2)c1 | 4.11%
CC(=O)Nc1ccc(NC(=O)c2ccc(-c3ccc(C(N)=O)cc3)s2)cc1 | -5.71%
CNC(=O)c1cc(F)ccc1Nc1cc(Nc2ccc(NC(C)=O)cn2)ncc1C(F)(F)F | 89% (active)
CC(C)n1c(-c2csc3ccccc23)nc2c(NCc3ccccc3)ncnc21 | 0%
O=C(NCc1nc2ccccc2[nH]1)c1csc(Nc2cnccn2)n1 | 46.6% (active)
COCCNc1cc(-c2ccc(F)cc2)nc(C)n1 | 0.77%
O=C1CCCN1CCCNc1nc(-c2ccccc2)nc2nc[nH]c12 | 9.26%
CC(=O)Nc1ccc(Nc2cc(Nc3ccccn3)nc(N)n2)cc1 | -21.9%
COc1cccc(CN(CC2CC2)C(=O)Nc2ccc(-c3cn[nH]c3)cc2OC)c1 | -27.8%
CC[C@H]1OC(=O)[C@H](C)C(=O)[C@H](C)[C@@H](O[C@@H]2O[C@H](C)C[C@H](N(C)C)[C@H]2O)[C@](C)(OC)C[C@@H](C)C(=O)[C@H](C)[C@@H]2N(CCCCn3cnc(-c4cccnc4)c3)C(=O)OC21C (some centres undefined) | -2.96%
Cc1nn(C)c(C)c1-c1nc2ccc(C(=O)NCCO)cc2s1 | 1.9%
CCN(CC)C(=O)C1CCCN(c2cc(Nc3ccccc3)nc(N)n2)C1 (centres undefined) | 13.1%
Cc1ccc(C)c(NS(=O)(=O)c2ccc3c(c2)OCCCO3)c1 | 0.58%
O=C(Nc1ccc(N2CCOCC2)cc1)c1cnc(Nc2ccc(-n3ccnc3)cc2)s1 | 17.6%
